Assay outcomes deposited in PubChem by several laboratories.
LGR2 antag: Drosophila LGR2 receptor signaling inhibition; HEK293 LGR2, CRE-luciferase, bursicon-stimulated, 4 h; inhibition, % at 9.99 µM; 380,000 compounds, 0.35% hits; AID 720647;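 active = drop in luminescence signal, shown as inhibition above about 50% in the replicate tests, limit read from the data, passing the limit was not always enough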;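 also: agonist challenge used bursicon conditioned medium at about half maximal strength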
TWEAK Fn14 block: TWEAK-Fn14 signaling inhibition. TWEAK-stimulated Fn14 reporter cells, luciferase luminescence, 8 h. 360,000 compounds, 2% hits. inhibition, % at 10 µM; in the data active = inhibition above about 50%
TROY signal inh: TROY signaling inhibition. Q293 LMP1-TROYcd NF-kB luciferase reporter, 4 h. inhibition, % at 10 µM. 360,000 compounds, 0.98% hits. AID 1347056;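 active = compounds whose plate-normalised and pattern-corrected inhibition of the luciferase reporter signal at the single screening dose is 50% or more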
EWS-Fli block: inhibitors of EWS/Fli oncoprotein transcriptional activity. inhibition, % at 12.6 µM. AID 651661. 350,000 compounds, 0.67% hits. A673 NR0B1-luciferase reporter, viability-normalised;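 active = mean inhibition of at least 50% after viability correction, with every replicate also passing that limit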;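 also: firefly luciferase signal divided by Alamar Blue viability fluorescence both relative to DMSO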
EBV LMP1 NFkB: Epstein-Barr LMP1 NF-kappaB reporter inhibition. LMP1-induced NF-kappaB luciferase reporter cells, luminescence. inhibition, % at 12.5 µM. 350,000 compounds, 0.69% hits; in the data active = inhibition above about 41%
A number is an active result; . = inactive; / = no result given. An excerpt weighted towards active compounds, which were near 2.5% of everything screened.

SMILES	LGR2 antag	TWEAK Fn14 block	TROY signal inh	EWS-Fli block	EBV LMP1 NFkB
Cc1cccc(S(=O)(=O)Nc2ccc3c(c2)OCCO3)c1	.	.	.	.	.
COc1ccc2c3c(n(C)c2c1)[C@H](CO)N(Cc1ccccc1OC)CC31CN(CC2CCOCC2)C1	.	/	/	.	/
C[C@H](CO)N1C[C@H](C)[C@@H](CN(C)Cc2ccccc2)Oc2ncc(C#CC3(O)CCCC3)cc2C1=O	.	/	/	.	/
CCCCOc1ccc(/C=C/C(=O)OCC(=O)N2CC(=O)Nc3ccccc32)cc1OCC	.	68	.	.	.
COC(=O)c1cc(=O)nc(NN=Cc2ccccc2)s1	.	/	/	.	/
O=C(C[C@H]1C[C@H]2c3cc(NC(=O)C4CCOCC4)ccc3O[C@H]2[C@H](CO)O1)NC1CCCC1	.	/	/	.	/
COc1ccc(CCn2c(N)c(C(=O)NCc3ccco3)c3nc4ccccc4nc32)cc1	.	61	65	.	.
Cn1c(N2CCN(c3ccccn3)CC2)nc2c1c(=O)n(Cc1ccccc1Cl)c(=O)n2C	/	.	.	/	.
C[C@H](NC(=O)[C@@H]1[C@@H](CO)[C@@H]2Cn3c(ccc(-c4ccccc4)c3=O)[C@H]1N2C)c1ccccc1	.	/	/	.	/
O=C(NCc1ccco1)C1CC(c2cc(C(F)(F)F)cc(C(F)(F)F)c2)=NO1 (stereo not given)	.	.	.	75	.
COc1cc(/C=N/NC(=O)c2ccccc2)ccc1O	.	.	.	.	.
Cc1[nH]n(-c2ccccc2)c(=O)c1N=Nc1nccs1	/	.	.	/	.
CCCC(Oc1ccc(Br)cc1)c1nc2c3cc(OC)c(OC)cc3nc(=S)n2[nH]1 (stereo not given)	.	.	61.6	.	.
O=C(C[C@H]1CC[C@@H](NS(=O)(=O)c2ccc(F)cc2)[C@H](CO)O1)NCc1ccncn1	.	/	/	.	/
COc1ccc(C(=O)Nn2c(C)nc3ccccc3c2=O)cc1Br	.	.	.	.	.
O=C1/C(=C/c2ccc(O)c([N+](=O)[O-])c2)SC(=S)N1Cc1ccccc1	.	60.1	.	.	.
COc1ccccc1N1CCN(C(=S)Nc2ccc(F)cc2)CC1	.	.	53	.	.
COc1ccc(C[C@H](N)C(=O)N[C@H]2[C@@H](O)[C@H](n3cnc4c(N(C)C)ncnc43)O[C@@H]2CO)cc1	.	93	.	.	.
O=C(Nc1ccccc1)c1cccc(NC(=O)c2ccco2)c1	.	100.7	.	.	.
CC(C)CCn1c(N)c(S(=O)(=O)c2cccs2)c2nc3ccccc3nc21	.	90	86	.	.
O=C(C[C@@H]1C[C@H]2c3cc(NC(=O)c4ccc5c(c4)OCO5)ccc3O[C@H]2[C@H](CO)O1)NCc1cc(F)ccc1F	.	/	/	.	/
O=C1c2ccccc2C(Nc2cccnc2)N1Cc1ccccc1 (stereo not given)	.	.	.	.	81.9
COc1ccc(C(=O)Nn2c(SCC(=O)NCc3ccccc3)nc3ccccc3c2=O)cc1	/	85.1	77.7	/	.
Cc1c(C)n(C(=O)CSc2nncn2C)c2ccccc12	.	.	.	/	.
Cc1ccc(C(=O)Nc2cccc(C(=O)O)c2)cc1S(=O)(=O)N1CCOCC1	.	.	.	.	.
SMILES	LGR2 antag	TWEAK Fn14 block	TROY signal inh	EWS-Fli block	EBV LMP1 NFkB
COc1ccccc1-c1csc2ncnc(Sc3nnnn3C)c12	.	.	.	.	.
Cc1nc2cc(NC(=O)Nc3ccccc3Cl)ccc2n1C	50.6	59.3	.	.	.
Cc1ccccc1N=Nc1ccc(O)c2ncccc12	/	.	.	.	44
CCc1ccc(CNc2ccc3c(c2)ncn3C(C)(C)C)cc1	.	81.6	66.0	.	.
CC(=O)c1ccc(NC(=O)c2ccc3c(=O)n4c(nc3c2)CCCCC4)cc1	.	.	.	.	.
Cc1cnc(NC(=O)C2COc3ccccc3O2)s1 (stereo not given)	/	95	60	/	.
Cc1ccc(S(=O)(=O)N2CCCCC2)cc1NC(=O)c1ccc2c(=O)n3c(nc2c1)CCCCC3	67	/	/	.	/
CC[C@H](C)Cc1cn([C@@H](CCCN=C(NC(=O)OC(C)(C)C)NC(=O)OC(C)(C)C)C(=O)NCCCCCCCCCCC(=O)N2CCN(C(=O)OC(C)(C)C)CC2)nn1	/	59.9	81.0	/	.
COC(=O)c1c[nH]c2c1-c1cc(C(=O)OCc3ccccc3)n(S(=O)(=O)c3ccc(C)cc3)c1C(=O)C2=O	.	98.9	57.1	.	.
CCN(CC)S(=O)(=O)c1ccc(/C=C/C(=O)Nc2ccc(Br)cc2F)cc1	.	73.6	.	/	.
C[C@@H]1CN([C@@H](C)CO)C(=O)c2cc(NC(=O)c3ccccc3)ccc2O[C@@H](C)CCCCO[C@@H]1CN(C)C(=O)Nc1ccccc1	.	/	/	.	/
CCCNC(=O)N1CC2(CN(S(=O)(=O)CC)C2)c2c(n(C)c3cc(OC)ccc23)[C@@H]1CO	.	/	/	.	/
c1ccc(-c2cc(-c3cc(-c4ccccc4)on3)no2)cc1	.	.	.	.	.
COC(=O)N1C(=O)[C@@](c2ccc(OC)cc2)(C(C)C)N1C(=O)OC	.	56.8	.	/	.
COc1cc(/C=N/n2c(-c3ccc4c(c3)NC(=O)CO4)csc2=Nc2cccc(C)c2)ccc1O	.	65	.	/	.
COc1ccc(/C=C2\SC(=N)N(c3nccs3)C2=O)cc1OC	.	.	.	.	.
C=CCNC(=O)[C@H]1[C@@H]2C(=O)O[C@@H](c3ccccc3)[C@@H](c3ccccc3)N2[C@@H](c2ccc(OCCO)cc2)[C@]12C(=O)Nc1ccccc12	/	/	/	.	/
O=C(Nc1ccc(-c2ccccc2)cc1)[C@H]1[C@H](CO)[C@H]2Cn3c(cccc3=O)[C@@H]1N2Cc1cccnc1	.	/	/	.	/
O=C(C1CC1)N1CC2(C1)[C@H](c1ccccc1)[C@@H](CO)N2C(=O)c1cccnc1	.	/	/	.	/
O=C(O)Cc1ccc(NC(=O)c2cccc(NC(=O)c3ccco3)c2)cc1	.	.	.	.	.
O=C(NC1CCCCC1)N1CC(=O)N2[C@H](CO)[C@H](c3ccc(/C=C/c4ccccc4)cc3)[C@@H]2C1	.	/	/	.	/
NC(=S)NN=Cc1nccc2ccccc12	.	77	.	.	82
COc1ccc2ccc3c(c2c1)N=CC1(O3)N(C)c2ccccc2C1(C)C (stereo not given)	/	.	.	/	.
COCC#Cc1ccc([C@@H]2[C@H](C#N)N(C(=O)Cc3ccccc3)[C@H]2CO)cc1	.	/	/	.	/
CC(C)(C)C(=O)Nc1ccc(-c2cn3ccsc3n2)cc1	/	74	.	/	.
Cc1cc(OCC(=O)Nc2cnn(CCCC(=O)O)c2)ccc1Cl	.	.	.	/	59
CC(=O)c1cccc(NC(=O)COC(=O)COc2c(Cl)cc(Cl)c3ccc(C)nc23)c1	/	63.1	.	.	.
